Activity calls are given as the source filed them. How the source made its calls: active means hit-call score of the fitted dose curve at least 0.9, where 1 is the maximum; inactive means score below 0.9.
Tests used:
[1] = ATG_CRE_CIS: Attagene CIS-FACTORIAL HepG2 Assay for human cAMP Responsive Element (CRE) binding protein 3 (AID 2282926); conditions: HepG2 CRE cis-reporter, Attagene multiplexed mRNA; actives raise or lower the signal
In short: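 HepG2 cells transiently transfected with a multiplexed reporter library (CRE-driven unit among them) were dosed for 24 h. Reporter mRNA was quantified by RT-PCR, fluorescent labelling, HpaI digestion and capillary electrophoresis, with bidirectional fitting against DMSO baseline.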

[2] = ATG_DR4_LXR_CIS: Attagene CIS-FACTORIAL HepG2 Assay for human Liver X Receptor (LXR), DR4 submotif (AID 2282929); conditions: HepG2 Attagene DR4 cis-reporter, mRNA transcription; actives raise or lower the signal
In short: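 Transiently transfected HepG2 liver cells; cis-regulated reporters; 24 h dosing. RT-PCR plus CE read-out of reporter mRNA. DMSO baseline, bidirectional curve fitting.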

[3] = ATG_AP_2_CIS: Attagene CIS-FACTORIAL HepG2 Assay for human Activator Protein 2 (AP-2) (AID 2282932); conditions: HepG2 AP-2 cis-reporter, Attagene transcription factor profiling; actives raise or lower the signal
In short: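 Step one: transient transfection of HepG2 with reporter transcription units. Step two: 24 h chemical exposure. Step three: RNA extraction, RT-PCR, labelled fragment analysis by capillary electrophoresis; DMSO serves as baseline.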

[4] = ATG_BRE_CIS: Attagene CIS-FACTORIAL HepG2 Assay for human Bone Morphogenetic Protein (BMP) Response Element (BRE) (AID 2282933); conditions: HepG2 BMP response element reporter, Attagene transcription factor profiling; actives raise or lower the signal
In short: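 Endogenous transcription factor activity read in transiently transfected HepG2 cells after 24 h chemical exposure. Bidirectional curve fitting against DMSO; readout is reporter transcript level by RT-PCR with capillary electrophoresis of labelled products.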

[5] = biological target: Transcription factor E2F1 (Homo sapiens) (UniProt Q01094); assay: ATG_E2F_CIS: Attagene CIS-FACTORIAL HepG2 Assay for human E2F Transcription Factor 1 (AID 2282935); conditions: HepG2 Attagene cis-reporter, E2F reporter RNA transcripts; actives raise or lower the signal
Transcription factor E2F1 (Homo sapiens), sequence (Q01094 whole entry, looked up): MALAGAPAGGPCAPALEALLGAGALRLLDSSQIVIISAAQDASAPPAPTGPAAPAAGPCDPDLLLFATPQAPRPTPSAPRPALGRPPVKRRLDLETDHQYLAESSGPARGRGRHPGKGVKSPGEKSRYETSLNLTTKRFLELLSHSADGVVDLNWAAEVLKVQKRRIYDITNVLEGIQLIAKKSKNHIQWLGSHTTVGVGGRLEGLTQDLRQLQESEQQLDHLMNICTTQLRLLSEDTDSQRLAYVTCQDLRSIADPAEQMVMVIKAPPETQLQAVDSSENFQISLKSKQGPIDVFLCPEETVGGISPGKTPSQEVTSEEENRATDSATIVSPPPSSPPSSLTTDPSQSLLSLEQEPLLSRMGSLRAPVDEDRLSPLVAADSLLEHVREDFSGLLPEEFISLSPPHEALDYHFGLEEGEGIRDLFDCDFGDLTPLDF
In short: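 Total RNA from 24 h-treated, reporter-transfected HepG2 cells undergoes DNase I treatment, oligo(dT) reverse transcription, PCR and 6-FAM primer extension before capillary electrophoresis.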

[6] = ATG_E_Box_CIS: Attagene CIS-FACTORIAL HepG2 Assay for human Enhancer Box (E-box) (AID 2282936); conditions: HepG2 E-box cis-reporter transcription, actives raise or lower the signal
In short: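 DMSO served as negative control and baseline for bidirectional fitting. Human hepatoma HepG2 cells, transiently transfected with cis-reporter constructs, were dosed 24 h; reporter mRNA read by RT-PCR and capillary electrophoresis.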

[7] = ATG_M_19_CIS: Attagene CIS-FACTORIAL HepG2 Assay for M19 Transcription Factor (Internal Marker) (AID 2282939); conditions: HepG2 Attagene CIS-FACTORIAL M19 internal marker reporter; actives raise or lower the signal
In short: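 Internal marker readout, fitted in both directions against DMSO, from HepG2 cells carrying transfected cis-element reporter constructs; RT-PCR and capillary electrophoresis of reporter mRNA after 24 h exposure.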

[8] = ATG_Ets_CIS: Attagene CIS-FACTORIAL HepG2 Assay for human Erythroblast Transformation Specific (ETS) (AID 2282941); conditions: HepG2 ETS cis-reporter transcription, actives raise or lower the signal
In short: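 HepG2 cells transiently transfected with cis-promoter reporter transcription units were dosed for 24 h; reporter mRNA was measured by RT-PCR, 6-FAM primer extension, HpaI digestion and capillary electrophoresis, with bidirectional fitting against DMSO baseline.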

[9] = biological target: Hepatocyte nuclear factor 3-beta (Homo sapiens) (UniProt Q9Y261); assay: ATG_FoxA2_CIS: Attagene CIS-FACTORIAL HepG2 Assay for human Forkhead box A2 (FOXA2) (AID 2282942); conditions: HepG2 cis-reporter transcription factor activity, 24 h; actives raise or lower the signal
Hepatocyte nuclear factor 3-beta (Homo sapiens), sequence (Q9Y261 whole entry, looked up): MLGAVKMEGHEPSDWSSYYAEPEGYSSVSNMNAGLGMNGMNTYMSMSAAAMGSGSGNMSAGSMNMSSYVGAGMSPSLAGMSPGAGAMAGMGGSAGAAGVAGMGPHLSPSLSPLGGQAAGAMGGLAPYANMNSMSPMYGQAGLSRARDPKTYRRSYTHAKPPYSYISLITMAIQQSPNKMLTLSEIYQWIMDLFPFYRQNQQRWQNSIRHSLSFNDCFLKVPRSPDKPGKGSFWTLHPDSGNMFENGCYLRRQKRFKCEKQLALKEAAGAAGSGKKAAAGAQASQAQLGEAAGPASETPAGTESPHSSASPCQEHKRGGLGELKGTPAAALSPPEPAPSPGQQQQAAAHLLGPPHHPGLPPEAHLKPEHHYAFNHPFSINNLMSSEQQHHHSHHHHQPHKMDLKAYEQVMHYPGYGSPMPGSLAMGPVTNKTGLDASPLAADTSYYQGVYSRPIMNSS
In short: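 Multiplexed cis-element reporter assay in transiently transfected HepG2. Twenty-four hours post-dosing, RNA was reverse-transcribed, amplified, FAM-labelled, HpaI-digested and separated by CE. Activity gain or loss relative to DMSO.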

[10] = ATG_FoxO_CIS: Attagene CIS-FACTORIAL HepG2 Assay for human Forkhead box O (FoxO) (AID 2282943); conditions: HepG2 Attagene cis-reporter, FoxO element, mRNA; actives raise or lower the signal
In short: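 Human hepatoma HepG2 cells carry transiently introduced reporter transcription units controlled by cis promoter elements. Chemical treatment lasted 24 h, and mRNA signal was compared with DMSO.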

[11] = ATG_GATA_CIS: Attagene CIS-FACTORIAL HepG2 Assay for human GATA Binding Protein (AID 2282944); conditions: HepG2 GATA cis-element reporter, Attagene multiplex mRNA; actives raise or lower the signal
In short: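 Reporter transcripts from a GATA cis-regulated unit, among multiplexed reporters in transfected HepG2 cells, were measured by RT-PCR with capillary electrophoresis after 24 h dosing. Induction or loss scored relative to DMSO.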

[12] = ATG_M_32_CIS: Attagene CIS-FACTORIAL HepG2 Assay for M32 Transcription Factor (Internal Marker) (AID 2282949); conditions: HepG2 Attagene cis-factorial M32 reporter, mRNA; actives raise or lower the signal;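 further: background control marker of the multiplexed CIS panel rather than a real target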
In short: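 Internal background marker read-out: RT-PCR/capillary electrophoresis fluorescence of reporter transcripts from transiently transfected HepG2 cells after 24 h chemical exposure. Activity fitted bidirectionally relative to DMSO negative control.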

[13] = ATG_PXRE_CIS: Attagene CIS-FACTORIAL HepG2 Assay for human Pregnane X Receptor Element (PXRE) (AID 2282957); conditions: HepG2 Attagene CIS-FACTORIAL PXRE reporter, mRNA; actives raise or lower the signal
In short: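 HepG2 cells transiently transfected with cis-regulated multiple reporter transcription units; endogenous factor activity measured as reporter mRNA 24 h after dosing. RT-PCR, fluorescent primer extension, HpaI digestion, capillary electrophoresis; bidirectional fit versus DMSO baseline.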

[14] = ATG_Sox_CIS: Attagene CIS-FACTORIAL HepG2 Assay for human SRY-box transcription factor (SOX) (AID 2282960); conditions: HepG2 Attagene cis-factorial SOX reporter, mRNA; actives raise or lower the signal
In short: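 Fluorescence-labelled cDNA fragments from reporter transcripts, sized by CE, give the signal. Cells: HepG2, transiently transfected with cis-regulated reporter units. Exposure 24 h; DMSO negative control; bidirectional curve fitting.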

[15] = biological target: Transcription factor Sp1 (Homo sapiens) (UniProt P08047); assay: ATG_Sp1_CIS: Attagene CIS-FACTORIAL HepG2 Assay for human Specificity Protein 1 (Sp1) (AID 2282961); conditions: HepG2 Sp1 cis-reporter transcription, actives raise or lower the signal
Transcription factor Sp1 (Homo sapiens), sequence (P08047 whole entry, looked up): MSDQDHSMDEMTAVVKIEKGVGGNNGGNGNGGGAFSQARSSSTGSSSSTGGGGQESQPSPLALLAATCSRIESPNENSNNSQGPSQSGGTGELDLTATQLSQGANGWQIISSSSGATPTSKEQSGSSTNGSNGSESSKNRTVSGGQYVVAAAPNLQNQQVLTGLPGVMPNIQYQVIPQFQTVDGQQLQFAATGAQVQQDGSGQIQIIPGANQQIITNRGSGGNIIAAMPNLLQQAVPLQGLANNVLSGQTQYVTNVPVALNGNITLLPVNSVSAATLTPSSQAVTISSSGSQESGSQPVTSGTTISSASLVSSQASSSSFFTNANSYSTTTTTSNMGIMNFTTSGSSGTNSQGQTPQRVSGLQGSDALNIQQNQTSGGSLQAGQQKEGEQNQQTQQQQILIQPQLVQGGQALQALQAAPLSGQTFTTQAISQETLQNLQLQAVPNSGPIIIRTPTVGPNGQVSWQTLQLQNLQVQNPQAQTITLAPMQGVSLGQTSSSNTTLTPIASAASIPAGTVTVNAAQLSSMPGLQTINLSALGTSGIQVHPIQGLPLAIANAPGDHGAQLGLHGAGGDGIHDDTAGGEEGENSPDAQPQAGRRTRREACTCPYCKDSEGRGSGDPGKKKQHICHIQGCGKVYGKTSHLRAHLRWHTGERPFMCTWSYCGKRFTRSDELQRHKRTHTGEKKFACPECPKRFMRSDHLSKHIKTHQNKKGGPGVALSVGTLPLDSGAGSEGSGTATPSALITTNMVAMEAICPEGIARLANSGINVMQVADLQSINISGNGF
In short: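 Chemicals are dosed onto HepG2 cells transfected with multiple cis-promoter reporter constructs, and after 24 h reporter RNA is reverse-transcribed, PCR-amplified and resolved by capillary electrophoresis for fluorescence quantitation; activity is scored up or down against DMSO.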

[16] = ATG_SREBP_CIS: Attagene CIS-FACTORIAL HepG2 Assay for human Sterol Regulatory Element Binding (SREBP) (AID 2282962); conditions: HepG2 Attagene cis-factorial SREBP reporter, mRNA; actives raise or lower the signal
In short: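 HepG2 cells transiently transfected with multiplexed cis-element reporter units report endogenous transcription factor activity. After 24 h of chemical exposure, reporter mRNA was quantified by RT-PCR, 6-FAM labelling, HpaI digestion and capillary electrophoresis; bidirectional fits used DMSO as baseline.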

[17] = biological target: Signal transducer and activator of transcription 3 (Homo sapiens) (UniProt P40763); assay: ATG_STAT3_CIS: Attagene CIS-FACTORIAL HepG2 Assay for human Signal Transducer and Activator of Transcription 3 (STAT3) (AID 2282963); conditions: HepG2, Attagene cis-factorial STAT3 reporter transcription; actives raise or lower the signal
Signal transducer and activator of transcription 3 (Homo sapiens), sequence (P40763 whole entry, looked up): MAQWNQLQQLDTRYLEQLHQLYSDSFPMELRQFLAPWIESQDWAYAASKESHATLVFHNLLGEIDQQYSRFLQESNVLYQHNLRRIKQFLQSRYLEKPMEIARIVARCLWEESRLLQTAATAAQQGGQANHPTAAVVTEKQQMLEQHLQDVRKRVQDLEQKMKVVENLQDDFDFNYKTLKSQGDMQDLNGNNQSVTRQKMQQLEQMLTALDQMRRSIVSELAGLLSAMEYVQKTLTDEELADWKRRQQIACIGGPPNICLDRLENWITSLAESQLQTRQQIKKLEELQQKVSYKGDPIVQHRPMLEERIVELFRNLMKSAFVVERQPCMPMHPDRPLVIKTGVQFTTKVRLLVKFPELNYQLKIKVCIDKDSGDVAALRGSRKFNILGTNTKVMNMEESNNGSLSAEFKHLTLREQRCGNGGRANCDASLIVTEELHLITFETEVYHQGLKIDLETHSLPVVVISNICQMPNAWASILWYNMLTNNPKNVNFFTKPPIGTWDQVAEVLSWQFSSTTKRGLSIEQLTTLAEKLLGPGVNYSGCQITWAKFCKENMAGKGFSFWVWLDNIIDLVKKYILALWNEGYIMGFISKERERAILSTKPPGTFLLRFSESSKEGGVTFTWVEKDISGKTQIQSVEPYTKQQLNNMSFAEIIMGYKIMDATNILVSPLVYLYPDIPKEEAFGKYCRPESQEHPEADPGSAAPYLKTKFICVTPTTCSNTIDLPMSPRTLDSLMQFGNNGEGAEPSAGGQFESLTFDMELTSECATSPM
In short: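 After a 24 h compound incubation, total RNA from MRTU-transfected HepG2 cells was converted to cDNA and reporter sequences PCR-amplified, labelled and profiled by capillary electrophoresis. Gain and loss of signal were referenced to DMSO.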

[18] = ATG_TA_CIS: Attagene CIS-FACTORIAL HepG2 Assay for human TA Basal Promoter (AID 2282964); conditions: HepG2 Attagene CIS-factorial TA basal promoter reporter; actives raise or lower the signal
In short: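 Background-control readout: TA basal promoter reporter mRNA, fitted in both directions relative to DMSO. Measured by RT-PCR and capillary electrophoresis 24 hours after treating HepG2 human liver cells transiently carrying multiplexed cis-regulated reporter constructs.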

[19] = ATG_TCF_b_cat_CIS: Attagene CIS-FACTORIAL HepG2 Assay for human T-Cell-Factor with beta-catenin (TCF/b-cat) (AID 2282965); conditions: HepG2 TCF/beta-catenin cis-reporter transcription, actives raise or lower the signal
In short: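 Measured: reporter mRNA in HepG2 transiently transfected with cis-promoter reporter units, 24 h after chemical addition. Fitting was bidirectional, DMSO as negative control.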

[20] = ATG_TGFb_CIS: Attagene CIS-FACTORIAL HepG2 Assay for human Transforming Growth Factor (TGF) (AID 2282967); conditions: HepG2 Attagene CIS TGFb reporter, mRNA transcription; actives raise or lower the signal
In short: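 Endogenous TGFB1-linked transcription factor activity read as reporter mRNA via RT-PCR and capillary electrophoresis, 24 h after dosing transiently transfected HepG2 cells. Gain or loss of signal fitted relative to DMSO.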

Measured: AC50

CCc1cc(C)cc(CC)c1-c1c(OC(=O)C(C)(C)C)n2n(c1=O)CCOCC2
active: [5] 25.8 µM | [13] 9.48 µM
inactive: all other assays above

Nc1ccccc1C(=O)Oc1ccc2ccccc2c1
inactive: [1] | [5] | [6] | [9] | [12] | [13] | [18]
active: [2] 63.9 µM | [3] 66.8 µM | [4] 161 µM | [7] 166 µM | [8] 75.7 µM | [10] 147 µM | [11] 143 µM | [14] 166 µM | [15] 56.2 µM | [16] 65.5 µM | [17] 74.5 µM | [19] 164 µM | [20] 12 µM

C[C@]12CCC(=O)C(O)=C1CC[C@@H]1[C@@H]2CC[C@]2(C)C(=O)CC[C@@H]12
active: [13] 11.2 µM | [16] 27.6 µM
inactive: all other assays above

[N-]=[N+]=CC(=O)OC[C@H](N)C(=O)O
active: [13] 26 µM
inactive: all other assays above

Nc1ccc(-c2ccc(N)c(N)c2)cc1N
inactive: all assays above

CCCCOP(=O)(O)OCCCC
inactive: all assays above

O=C1C(Cl)=C(Cl)C(=O)C(Cl)=C1Cl
active: [2] 66.9 µM | [6] 58.4 µM | [20] 26.6 µM
inactive: all other assays above

From PubChem BioAssay (EPA / NIEHS)
